LMP1 NFkB inh = EBV LMP1-driven NF-kappaB luciferase reporter inhibitors, primary screen, cell-based, luminescence, single point | LMP1-induced NF-kappaB luciferase reporter cells | inhibition, % at 12.5 µM | 350,000 tested, 0.69% active | AID 504558, 2011; in the data active means inhibition above about 41%; inconclusive means no clear call, values can overlap the other calls;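 further: 0% = neutral control wells and 100% = reference inhibitor control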
MITF TRPM1 inh = inhibitors of MITF-dependent TRPM1 promoter reporter, primary screen, cell-based, SK-MEL-5, single point, luciferase; SK-MEL-5 TRPM1 promoter luciferase, 24 h; inhibition, % at 12.5 µM; 330,000 tested, 0.83% active; AID 488899, 2010;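 active means mean inhibition across replicates of 60% or more, whatever share of single replicates reaches that level; inconclusive means some that reach 60%, reason not given; inactive means mean inhibition across replicates below 60%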
EWS-Fli inh = EWS/Fli-driven NR0B1 reporter inhibitors, primary screen, A673 cells, NR0B1 luciferase, luminescence, MLPCN library; viability-normalised; inhibition, % at 12.6 µM; 350,000 tested, 0.67% active; AID 651661, 2012;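 active means mean inhibition of at least 50% after viability correction, with every replicate also passing that limit; inconclusive means mean reaches 50% but only one of two replicates passes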;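 further: firefly luciferase signal divided by Alamar Blue viability fluorescence both relative to DMSO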
PGC1a acetyl inh = inhibitors of PGC1a acetylation signal, primary screen, cell-based, U2OS, AlphaScreen, inhibitor mode. inhibition, % at 15.6 µM. AID 651687, 2012. AlphaScreen anti-acetyl-lysine; with virally co-expressed GCN5 acetyltransferase. 350,000 tested, 0.17% active;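 active means every replicate shows inhibition of at least 40%; inconclusive means mean inhibition at least 40% but some replicate below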;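 further: 0% = neutral control wells and 100% = positive control wells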
PAX8 reporter = inhibitors of PAX8-driven TPO luciferase reporter, primary screen, RMG-I cells, single concentration | inhibition, % at 12.6 µM | AID 652154, 2013 | SteadyGlo, 24 h | 360,000 tested, 1.2% active;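 active means mean replicate inhibition at least 60% with every replicate also reaching 60%; inconclusive means only one of the two criteria is met; inactive means mean below 60% and not all replicates reaching 60%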;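 further: luciferase light reporting Pax8 driven TPO promoter activity; plate controls were median of neutral control wells for no effect and mitoxantrone controls for full effect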
LGR2 antag = inhibitors of bursicon-induced LGR2 CRE-luciferase signal, primary screen, cell-based, HEK293, CRE-luciferase reporter, bursicon stimulation | 380,000 tested, 0.35% active | inhibition, % at 9.99 µM | Drosophila bursicon receptor LGR2 (rickets) | bursicon-stimulated, 4 h;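 active means drop in luminescence signal, shown as inhibition above about 50% in the replicate tests, limit read from the data, passing the limit was not always enough; inconclusive means probably only some replicates passing the limit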;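 further: agonist challenge used bursicon conditioned medium at about half maximal strength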
Numbers without * were called inactive; u = inconclusive; x = not tested or not shown. Compounds with a hit are over-represented: about 2.2% of the library has one in this group of screens.

SMILES | LMP1 NFkB inh | MITF TRPM1 inh | EWS-Fli inh | PGC1a acetyl inh | PAX8 reporter | LGR2 antag
CCN(CC(=O)NCc1ccc(F)cc1)CC(=O)Nc1ccc(Br)cc1F | 1.0 | 3.6 | 5.3 | -11.0 | 6.8 | 4.2
CCC(=O)N(C1=C(NC)C(=O)c2ccccc2C1=O)C(C)C | 0.4 | 35.1 | -6.2 | x | 74.0* | -5.9
COc1ccc(S(=O)(=O)Nc2ccccc2)cc1 | 5.2 | 5.4 | 6.2 | -5.4 | 15.2 | -4.7
O=S(=O)(Nc1cccc2cccnc12)c1ccccc1 | -1.0 | 89.5* | 70.5* | x | 105.4* | 2.9
c1ccc(-c2cn3nc4c(nc3n2)CCCC4)cc1 | 64.0* | 73.1* | x | 4.5 | x | 68.4*
Cc1ccccc1NC(=S)N(Cc1ccccn1)Cc1ccccc1Cl | -5.7 | 5.8 | 10.6 | -15.0 | -4.3 | 5.8
CC(=O)Nc1cccc(-c2ccnc3c2CC(C)(C(=O)NCCC(F)(F)F)O3)c1 (configuration not stated) | x | x | 32.7 | -5.6 | 15.5 | -11.0
COc1cc([N+](=O)[O-])cc(/C=N/NC(=O)c2ccc(C)nc2)c1O | 2.8 | 0.9 | x | 2.8 | 2.9 | -11.9
C[C@@H]1CCCCO[C@H](CN(C)Cc2ccc(C(F)(F)F)cc2)[C@@H](C)CN([C@@H](C)CO)C(=O)c2cc(NC(=O)Nc3ccc4c(c3)OCO4)ccc2O1 | x | x | 49.6 | -10.6 | 65.2* | 19.1
CC(=O)N1C[C@H]2[C@@H](c3ccccc31)[C@@H](CO)N2C(=O)CC1CC1 | x | x | -9.6 | 3.6 | -16.6 | -3.0
CCOC(=O)/C=C(\C)Sc1cc(=O)oc2ccccc12 | 49.5* | 19.1 | x | -36.4 | 64.0* | x
Cc1ccc2c(C(=O)CCl)c(C)[nH]c2c1 | 3.6 | 69.0* | 8.6 | 2.3 | 23.4 | -9.5
Nc1nc2ccccc2n1/N=C/c1ccc([N+](=O)[O-])s1 | 2.3 | 66.1* | x | x | 51.5 | 3.9
Cc1ccc(NC(=O)c2cnn(-c3ccccc3)c2C)cc1C | 8.1 | 11.2 | 55.8* | x | 0.6 | 85.1*
C[C@]12CC[C@@H]3c4ccc(O)cc4CC[C@H]3[C@@H]1CC[C@@H]2O | 0.2 | 3.4 | 14.7 | -21.6 | 5.7 | x
CCC(C)(C)c1ccc(Oc2ccc(N)cc2)cc1 | 51.0* | 97.8* | 65.2* | -10.8 | u | x
CN(C(=O)c1cccc(NC(=O)Cc2ccc(NC(=O)C3CCCN(C(=O)CCc4ccccc4)C3)cc2)c1)C1CCC1 (configuration not stated) | 18.0 | 61.5* | 2.3 | -10.6 | 38.2 | 28.2
Cc1cc2c(cc1C)C(=O)C(Br)=C(N)C2=O | -13.0 | 61.5* | -20.6 | 10.8 | -1.0 | -39.2
COC(=O)C1=C(C)N(Cc2ccc(C(F)(F)F)cc2)C(=NCc2ccc(C(F)(F)F)cc2)NC1c1cccc(F)c1 (configuration not stated) | x | x | 56.5* | x | 32.6 | 9.0
N#Cc1c(Nc2ccccc2)[n+]([O-])c2ccc(Cl)cc2[n+]1[O-] | 12.5 | 72.0* | -4.6 | x | 37.2 | -6.6
CC1(C(=O)NCc2ccc(F)c(F)c2)Cc2c(-c3cccc(C(N)=O)c3)ccnc2O1 (configuration not stated) | x | x | 21.0 | -4.9 | 12.0 | -13.7
C[C@H](NC(=O)c1nc[nH]c1C(=O)N[C@@H](Cc1ccccc1)C(=O)OC(C)(C)C)C(=O)OC(C)(C)C | -6.6 | 0.9 | 5.4 | 1.9 | 22.1 | 11.2
O=C(C[C@H]1C=C[C@H](NC(=O)CN2CCOCC2)[C@@H](CO)O1)NC1CCC1 | x | x | 2.0 | -4.9 | 0.8 | 8.8
C[C@@H]1CCCCO[C@@H](CN(C)C(=O)Nc2ccc(C(F)(F)F)cc2)[C@H](C)CN([C@H](C)CO)C(=O)c2cc(NS(=O)(=O)c3cccs3)ccc2O1 | x | x | 27.3 | 11.7 | 85.5* | 6.0
CO[C@@H]1CN(C)C(=O)c2ccc(NC(C)=O)cc2OC[C@H](C)N(CCc2ccccc2)C[C@H]1C | x | x | 16.3 | -4.3 | x | 6.7
SMILES | LMP1 NFkB inh | MITF TRPM1 inh | EWS-Fli inh | PGC1a acetyl inh | PAX8 reporter | LGR2 antag
CC(C)C(=O)Nc1ccc2c(c1)C(=O)N(C)[C@@H]1CC[C@H](CC(=O)NCc3ccccc3)O[C@H]1CO2 | x | x | -3.4 | -0.7 | -9.2 | 0.1
N=c1c2c(n(Cc3ccc(Br)cc3)c3c1CCC3)CCCC2 | 12.3 | 64.7* | 40.1 | x | 78.3* | -35.4
COCC#Cc1ccc([C@@H]2[C@H](CO)N3CCCCN(S(=O)(=O)c4ccccc4F)C[C@@H]23)cc1 | x | x | 4.9 | 1.6 | -17.8 | 5.7
CC(C)N1CC2=C(OC(N)=C(C#N)C2c2cccnc2)/C(=C/c2cccnc2)C1 (configuration not stated) | 8.3 | -10.3 | x | 4.8 | -3.9 | x
COc1ccc(C(NC(C)=O)c2cc(Cl)c3cccnc3c2O)cc1OC (configuration not stated) | -5.3 | 39.9 | 9.5 | 11.5 | 17.7 | -11.0
COc1ccc(-c2c(-c3cc(OC)c(OC)c(OC)c3)noc2C)cn1 | 6.6 | x | x | x | x | x
Cn1c(=NC(=O)C2CC2)sc2cccc(F)c21 | 59.8* | -6.0 | -16.7 | 0.7 | -10.9 | -47.0
CC(C)(C)OC(=O)NCCCCCNC(=O)c1[nH]cnc1C(=O)N[C@@H](Cc1ccccc1)C(=O)OC(C)(C)C | 17.5 | -6.1 | x | 7.2 | x | x
CNC1=C(N(C(C)=O)c2ccc(Br)cc2)C(=O)c2ccccc2C1=O | 24.9 | 106.8* | x | x | 105.3* | 12.9
CCSc1nnc(NC(=O)C(C)C)s1 | -0.9 | 6.8 | -8.6 | 1.8 | -21.4 | -11.3
Cc1cccc(N2C(=O)C(Cl)=C(N3CCOCC3)C2=O)c1 | 31.4 | 15.6 | -6.8 | 81.3* | 2.1 | -1.1
N#C[C@H]1[C@@H](c2ccc(C#Cc3ccccc3F)cc2)[C@@H](CO)N1C(=O)C1CCC1 | x | x | -12.0 | -3.4 | 41.7 | 10.7
COc1cc(CCC(=O)Nc2nnc(C)s2)cc(OC)c1OC | 0.7 | 16.6 | 51.5* | x | 28.6 | 2.0
CN1C(=O)c2cc(NC(=O)Nc3ccc(F)cc3)ccc2OC[C@@H]2O[C@H](CC(=O)NC3CCC3)CC[C@@H]21 | x | x | -4.0 | -2.9 | 7.8 | 5.4
CCCOc1ccc2cc(-c3ccccn3)c(=O)oc2c1 | 60.5* | 51.1 | 77.2* | 7.6 | 73.8* | 88.5*
C[C@@H]1CN([C@@H](C)CO)C(=O)Cc2cc(NC(=O)C3CC3)ccc2O[C@H]1CN(C)C(=O)Nc1ccc(F)cc1 | x | x | -3.8 | -2.6 | x | 12.1
N#C[C@H]1[C@H](c2ccc(C#CC3CCCC3)cc2)[C@H](CO)N1C(=O)Cc1ccccn1 | x | x | -2.8 | 58.9* | x | -7.7
CCOC(=O)c1c(C)[nH]c(C2=NNC(=NC3CC3)SC2)c1C | 50.1* | 56.3 | x | x | x | x
